Measurements published in PubChem BioAssay (NCI).
About 83,000 compounds went through this panel and 20% of them were active in at least one assay; those are over-represented in the sample as a whole.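 Treatment: one concentration, 48 hours, 96-well format. Scoring: percent growth, with anything below 10 considered active.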 Activity calls are given as the source filed them.

Legend:
Test in all cases: NCI-60 one-dose screen, 48 h (100 = growth as untreated, 0 = no growth, -100 = all killed)
SK-MEL-2 melanoma = details: 10 µM unless noted
EKVX NSCLC = details: 10 µM unless noted
SN12C renal = details: 10 µM unless noted
UO-31 renal = details: 10 µM unless noted
TK-10 renal = details: 10 µM unless noted
ACHN renal = details: 10 µM unless noted
CAKI-1 renal = details: 10 µM unless noted
A498 renal = details: 10 µM
HL-60(TB) leukemia = details: 10 µM unless noted
CCRF-CEM leukemia = details: 10 µM unless noted

Measured: growth

CC(=O)OC1CCC2(C)C(CCC3C2CC(=O)C2(C)C3CC(Sc3ccc(N(CCCl)CCCl)cc3)C2C(C)=O)C1 (stereo unspecified)
inactive: SK-MEL-2 melanoma 93.3% | EKVX NSCLC 115% | SN12C renal 87.3% | UO-31 renal 77.6% | TK-10 renal 92.6% | ACHN renal 72.3% | CAKI-1 renal 68% | A498 renal 103% | HL-60(TB) leukemia 79.3% | CCRF-CEM leukemia 63.1%

Cc1sc2c(c1C)C(c1ccc(Cl)cc1)=N[C@@H](CC(=O)OC(C)(C)C)c1nnc(C)n1-2
active: A498 renal -11.8% | HL-60(TB) leukemia 4.3%
inactive: SK-MEL-2 melanoma 48.8% | EKVX NSCLC 42.2% | SN12C renal 49.5% | UO-31 renal 13.4% | TK-10 renal 22.5% | ACHN renal 31.1% | CAKI-1 renal 21.6% | CCRF-CEM leukemia 38.7%

CC(C)(NC(=O)O[C@@H]1CN2CCC1CC2)c1csc(-c2ccc(F)cc2)n1
inactive: SK-MEL-2 melanoma 108% | EKVX NSCLC 89.5% | SN12C renal 95.4% | UO-31 renal 81.1% | TK-10 renal 91.9% | ACHN renal 98.4% | CAKI-1 renal 81.5% | A498 renal 90.6% | HL-60(TB) leukemia 90% | CCRF-CEM leukemia 98.3%

CCCCCN(CCCCC)CC(O)c1cc(Cl)ccc1OC (stereo unspecified)
inactive: SK-MEL-2 melanoma 32.8% | EKVX NSCLC 52.4% | SN12C renal 52.7% | UO-31 renal 25.2% | TK-10 renal 73.1% | ACHN renal 43.9% | CAKI-1 renal 28.7% | A498 renal 37.4% | HL-60(TB) leukemia 55.4%

CC[C@H](C)[C@H](NC(=O)C12C3C4C1C1C2C3C41NC)C(=O)N(C)[C@H](C[C@@H](OC(C)=O)c1nc(C(=O)N[C@@H](Cc2ccccc2)C[C@H](C)C(=O)OC)cs1)C(C)C (stereo partly specified)
active: A498 renal -12.6% | HL-60(TB) leukemia -14.6%
inactive: SK-MEL-2 melanoma 43% | EKVX NSCLC 40.7% | SN12C renal 36.5% | UO-31 renal 51.1% | TK-10 renal 41.9% | ACHN renal 40.8% | CAKI-1 renal 40.5% | CCRF-CEM leukemia 13.2%

C#C[C@]1(OC(=O)CCCCCC)CC[C@H]2[C@@H]3CCC4=CC(=O)CC[C@@H]4[C@H]3CC[C@@]21C
active: HL-60(TB) leukemia 4.53%
inactive: SK-MEL-2 melanoma 55.1% | EKVX NSCLC 55.6% | SN12C renal 47.3% | UO-31 renal 54.7% | TK-10 renal 54.7% | ACHN renal 54.2% | CAKI-1 renal 56.1% | A498 renal 80.5% | CCRF-CEM leukemia 41.2%

CC1[C@H](C)OC(=O)CC(O)CC(O)CC(O)CCC(O)C(O)C[C@]2(O)CC(O)C(C(=O)O)C(CC(OC3O[C@H](C)[C@@H](O)[C@H](N)[C@@H]3O)/C=C/C=C/C=C/C=C/CC/C=C/C=C/[C@H](C)[C@H]1O)O2 (stereo partly specified)
inactive: SK-MEL-2 melanoma 134% | EKVX NSCLC 104% | SN12C renal 98.5% | UO-31 renal 93.2% | TK-10 renal 123% | ACHN renal 90.8% | CAKI-1 renal 88.6% | A498 renal 114% | HL-60(TB) leukemia 110% | CCRF-CEM leukemia 90.6%

O=C1Nc2ccccc2C2c3cccn3-c3ccccc3CN12 (stereo unspecified)
inactive: EKVX NSCLC 67.8% | SN12C renal 69.4% | UO-31 renal 60% | TK-10 renal 71.8% | ACHN renal 81.6% | CAKI-1 renal 63.4% | A498 renal 41.1% | HL-60(TB) leukemia 44.6%
active: SK-MEL-2 melanoma 6.54%

O=c1[nH]cc(N(CCCl)CCCl)c(=O)[nH]1
inactive: SK-MEL-2 melanoma 102% | EKVX NSCLC 101% | SN12C renal 59.3% | UO-31 renal 42.9% | TK-10 renal 86.8% | ACHN renal 15.5% | CAKI-1 renal 12.8% | A498 renal 101% | CCRF-CEM leukemia 31%
active: HL-60(TB) leukemia -9.89%

CN(CCCCN(C)CCOS(C)(=O)=O)CCOS(C)(=O)=O
inactive: SK-MEL-2 melanoma 102% | EKVX NSCLC 112% | SN12C renal 71.9% | UO-31 renal 71.5% | TK-10 renal 98.7% | ACHN renal 24.9% | A498 renal 85.3% | HL-60(TB) leukemia 61.4% | CCRF-CEM leukemia 50.3%
active: CAKI-1 renal 2.42%

CC(=O)Oc1ccccc1C(=O)NCCC[Se]C#N
active: SN12C renal -17.3% | UO-31 renal -37.8% | TK-10 renal -65.7% | ACHN renal 6.63% | CAKI-1 renal 0.654% | A498 renal -2.68% | HL-60(TB) leukemia 5.1%
inactive: SK-MEL-2 melanoma 44.3% | EKVX NSCLC 44.5% | CCRF-CEM leukemia 22.9%

c1ccc(Nc2nc(-c3ccccc3)c[se]2)cc1
inactive: SK-MEL-2 melanoma 105% | EKVX NSCLC 70.3% | SN12C renal 86.2% | UO-31 renal 46.2% | TK-10 renal 83.5% | ACHN renal 84% | CAKI-1 renal 55.7% | A498 renal 55.9% | HL-60(TB) leukemia 102% | CCRF-CEM leukemia 101%

CCOC(=O)C(Cc1ccc(N(CCCl)CCCl)cc1)NC(=O)C(CC(C)C)NC(C)=O (stereo unspecified)
inactive: EKVX NSCLC 114% | SN12C renal 25.4% | TK-10 renal 21.3% | A498 renal 86.5% | HL-60(TB) leukemia 13.1% | CCRF-CEM leukemia 12.3%
active: SK-MEL-2 melanoma -2.13% | UO-31 renal -48.7% | ACHN renal 8.89% | CAKI-1 renal -20.7%

Cc1ccc2c(C(C[N+](=O)[O-])c3cccs3)c(-c3ccccc3)[nH]c2c1 (stereo unspecified)
inactive: SK-MEL-2 melanoma 20.7% | EKVX NSCLC 35.9% | SN12C renal 32% | UO-31 renal 34.8% | TK-10 renal 64.7% | ACHN renal 33.8% | CCRF-CEM leukemia 15%
active: CAKI-1 renal 2.76% | A498 renal -19.6% | HL-60(TB) leukemia 0.431%

O=[N+]([O-])c1ccc([Se]C2CCCCC2Cl)c([N+](=O)[O-])c1 (stereo unspecified)
active: UO-31 renal -88.3%
inactive: SK-MEL-2 melanoma 66.5% | EKVX NSCLC 46% | SN12C renal 59.5% | TK-10 renal 102% | ACHN renal 88.2% | CAKI-1 renal 76.7% | A498 renal 29.4% | HL-60(TB) leukemia 78.8% | CCRF-CEM leukemia 80.9%

CC(C)=CC1C(C(=O)OCc2cccc(Oc3ccccc3)c2)C1(C)C (stereo unspecified)
inactive: SK-MEL-2 melanoma 108% | EKVX NSCLC 82.4% | SN12C renal 94.5% | UO-31 renal 76.5% | TK-10 renal 96.6% | ACHN renal 91.6% | CAKI-1 renal 59.6% | A498 renal 69.6% | HL-60(TB) leukemia 119% | CCRF-CEM leukemia 102%

CC[C@H](C)[C@H](NC(=O)C12C3C4C1C1C2C3C41NC(C)=O)C(=O)N(C)[C@H](C[C@@H](OC(C)=O)c1nc(C(=O)N[C@@H](Cc2ccccc2)C[C@H](C)C(=O)OC)cs1)C(C)C (stereo partly specified)
active: A498 renal -10.4% | HL-60(TB) leukemia -13.3%
inactive: SK-MEL-2 melanoma 49.2% | EKVX NSCLC 38.6% | SN12C renal 25.6% | UO-31 renal 59.8% | TK-10 renal 62% | ACHN renal 36.6% | CAKI-1 renal 74.1% | CCRF-CEM leukemia 12.2%

C[S+]1C=Cc2ccccc2C1c1ccc(Cl)cc1 (stereo unspecified)
inactive: SK-MEL-2 melanoma 92.7% | EKVX NSCLC 90.6% | SN12C renal 96% | UO-31 renal 75.6% | TK-10 renal 101% | ACHN renal 99.3% | CAKI-1 renal 72.7% | A498 renal 96% | HL-60(TB) leukemia 91.3% | CCRF-CEM leukemia 73.7%

O=Cc1cn(Cc2ccc(Cl)cc2)c2ccccc12
inactive: SK-MEL-2 melanoma 82.7% | EKVX NSCLC 88.9% | SN12C renal 89.6% | UO-31 renal 61.4% | ACHN renal 91.6% | HL-60(TB) leukemia 97.7% | CCRF-CEM leukemia 89.6%
active: TK-10 renal 0.213% | CAKI-1 renal -20.8% | A498 renal -89.8%

O=C(CC1(O)C(=O)N(Cc2ccccc2)c2ccc(Br)cc21)c1ccc(C(=O)NCC2CCC3(CC2)OOC2(CCCCC2)OO3)cc1 (stereo unspecified)
inactive: SK-MEL-2 melanoma 34.1%
active: EKVX NSCLC -65% | SN12C renal -55.8% | UO-31 renal -73.3% | TK-10 renal -80.9% | ACHN renal -83% | CAKI-1 renal -90.8% | A498 renal -74% | HL-60(TB) leukemia -57.3% | CCRF-CEM leukemia -41.6%

Cc1ccccc1NC(=NCCCN1CC1)Nc1ccccc1C
inactive: SK-MEL-2 melanoma 114% | EKVX NSCLC 96.8% | SN12C renal 92.1% | UO-31 renal 73.3% | TK-10 renal 99.7% | ACHN renal 90.1% | CAKI-1 renal 77.5% | A498 renal 91.7% | HL-60(TB) leukemia 95.9% | CCRF-CEM leukemia 89.7%

ClCCN(CCCl)c1nc(Cl)c(C2CC(c3ccccc3)=NN2c2cc(Cl)cc(Cl)c2)s1 (stereo unspecified)
inactive: SK-MEL-2 melanoma 103% | EKVX NSCLC 101% | SN12C renal 95.2% | UO-31 renal 89.6% | TK-10 renal 109% | ACHN renal 96.1% | CAKI-1 renal 83.4% | A498 renal 116% | HL-60(TB) leukemia 105% | CCRF-CEM leukemia 102%

CCOC(=O)N1CC1
inactive: SK-MEL-2 melanoma 105% | EKVX NSCLC 84% | SN12C renal 95.8% | UO-31 renal 80.7% | TK-10 renal 112% | ACHN renal 94.8% | CAKI-1 renal 95.1% | A498 renal 111%

COc1cccc(C=NC(Cc2cnc[nH]2)C(=O)O)c1O (stereo unspecified)
inactive: SK-MEL-2 melanoma 70% | EKVX NSCLC 102% | SN12C renal 97.5% | UO-31 renal 84.1% | TK-10 renal 139% | ACHN renal 97.8% | CAKI-1 renal 86.5% | A498 renal 98.2% | HL-60(TB) leukemia 189% | CCRF-CEM leukemia 69.6%

COc1ccc(/C=C\c2cc(OC)c(OC)c(OC)c2)cc1OCC(=O)Nc1nc2ccc(C(F)(F)F)cc2s1
active: SK-MEL-2 melanoma -2.78% | TK-10 renal 8.6%
inactive: EKVX NSCLC 77.3% | SN12C renal 45.8% | UO-31 renal 21% | ACHN renal 38.2% | CAKI-1 renal 24.5% | A498 renal 14.3% | HL-60(TB) leukemia 11.8% | CCRF-CEM leukemia 25.4%

O=C1NC(=O)C(=Cc2cccn2CCCCCn2c3ccccc3c(=O)c3ccccc32)C(=O)N1
inactive: SK-MEL-2 melanoma 107% | EKVX NSCLC 105% | SN12C renal 106% | UO-31 renal 79.4% | TK-10 renal 101% | ACHN renal 105% | CAKI-1 renal 103% | A498 renal 104% | HL-60(TB) leukemia 92.2% | CCRF-CEM leukemia 100%

COc1ccc2c(c1)c(C1(O)CC(CSC#N)OC1=O)cn2C(=O)c1ccc(Cl)cc1 (stereo unspecified)
inactive: SK-MEL-2 melanoma 80% | EKVX NSCLC 89.6% | SN12C renal 94% | UO-31 renal 78.5% | TK-10 renal 103% | ACHN renal 94.5% | CAKI-1 renal 82.9% | A498 renal 153% | HL-60(TB) leukemia 94.6% | CCRF-CEM leukemia 82%
